Assay results as given in PubChem BioAssay (NCATS).
Inconclusive results are not listed. The source made the active and inactive calls. Calls come from the whole dose curve; as a rule, active = well fitted curve in the direction sought with a large enough effect; inconclusive = small, poorly fitted or top-dose-only effect, or another doubt; inactive = no such curve, though single readings can be large; an effect the other way counts as inactive or inconclusive.

Assays:
[1] = BET inhibitor-based combinations targeting novel dependencies in MECOM-rearranged (r) AML: OCI-AML3 cell line (AID 2202232); settings: Potency: OCI-AML3 viability; note: nearly all actives have a fitted effect of over 35% in size
Procedure, shortened: (§1)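 500 cells/well; 11-pt dose curve; 48 h, standard incubator; CellTiter-Glo luminescence after 15 min RT; DMSO/empty-well normalization; AUC plus Z-AUC (mean-centered within each line).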

[2] = BET inhibitor-based combinations targeting novel dependencies in MECOM-rearranged (r) AML: HNT-34 cell line (AID 2202234); note: nearly all actives have a fitted effect of over 35% in size
Procedure, shortened: (§2)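 Cells were plated at 500 per well and exposed to each drug across an 11-point dose range for 48 hr at standard incubator conditions. Viability was read by CellTiter-Glo luminescence, and activity was expressed as AUC and per-cell-line Z-transformed AUC.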

[3] = BET inhibitor-based combinations targeting novel dependencies in MECOM-rearranged (r) AML: UCSD-AML1 cell line (AID 2202235); note: nearly all actives have a fitted effect of over 40% in size
Procedure, shortened: as §2

[4] = BET inhibitor-based combinations targeting novel dependencies in MECOM-rearranged (r) AML: AML-191 cell line (AID 2202236; note: nearly all actives have a fitted effect of over 35% in size)
Procedure, shortened: as §1

[5] = BET inhibitor-based combinations targeting novel dependencies in MECOM-rearranged (r) AML: AML-194 cell line (AID 2202237; note: nearly all actives have a fitted effect of over 40% in size)
Procedure, shortened: as §1

[6] = BET inhibitor-based combinations targeting novel dependencies in MECOM-rearranged (r) AML: MV-4-11 cell line (AID 2202233); note: nearly all actives have a fitted effect of over 45% in size
Procedure, shortened: as §2

Measured: Potency
Potency is the fitted concentration of half-maximal effect.

CC(=O)Nc1ccc(C(=O)NC(C)(C)C)cc1
not listed: [6]
inactive: all other assays above

COc1ccc(S(=O)(=O)N2CCc3cccc(-c4ccncc4)c32)cc1
active: [1] 1.05 µM | [6] 1.18 µM | [3] 1.18 µM | [4] 1.05 µM | [5] 0.934 µM

COc1ccc(-c2oc3ncnc(N)c3c2-c2ccc(NC(=O)Nc3cc(C(F)(F)F)ccc3F)cc2)cc1
active: [1] 10.5 µM | [6] 0.372 µM | [2] 7.42 µM | [4] 8.33 µM

CN(C)CCOc1ccc(-c2nc(-c3ccc4c(c3)CC/C4=N\O)c(-c3ccncc3)[nH]2)cc1
active: [1] 5.9 µM | [6] 16.6 µM | [2] 14.8 µM | [4] 16.6 µM | [5] 20.9 µM

COc1cc(C(N)=O)ccc1NC(=O)[C@@H]1N[C@@H](CC(C)(C)C)[C@@]2(C(=O)Nc3cc(Cl)ccc32)[C@H]1c1cccc(Cl)c1F
active: [1] 0.934 µM | [6] 0.0934 µM | [2] 0.148 µM | [3] 0.209 µM | [4] 0.468 µM | [5] 0.59 µM

C=CC(=O)N1CCC[C@H](n2c(=O)n(-c3ccc(Oc4ccccc4)cc3)c3c(N)ncnc32)C1
active: [2] 16.6 µM
inactive: [1] | [3]

Nc1nc(-c2nn(Cc3ccccc3F)c3ncccc23)ncc1C1CC1
active: [1] 5.9 µM | [6] 1.18 µM | [3] 14.8 µM

COc1cc(C(C)C)c2c(c1)S(=O)(=O)N(COc1cc(=O)n3cccc(OCCN4CCCCC4)c3n1)C2=O
active: [1] 23.5 µM | [6] 23.5 µM | [3] 26.3 µM | [4] 29.5 µM | [5] 23.5 µM

CC(C)(C)C(=O)N1N=CC[C@H]1c1ccccc1
inactive: all assays above

O=C1CC[C@H](N2Cc3c(OCc4ccc(CN5CCOCC5)cc4)cccc3C2=O)C(=O)N1
inactive: [1] | [2] | [3] | [4]

CCC(=O)N1CCOc2c(cc(-c3cc(OC)cc(OC)c3)cc2C(=O)N[C@H]2CCCN(C)C2)C1
active: [1] 16.6 µM | [6] 10.5 µM | [3] 20.9 µM | [4] 14.8 µM | [5] 18.6 µM

O=C(Nc1ncc(SCCN2CCCC2)s1)[C@]1(c2ccc(S(=O)(=O)C3CC3)cc2)C[C@H]1C1CCCCC1
active: [1] 20.9 µM | [6] 11.8 µM | [2] 23.5 µM | [4] 18.6 µM | [5] 16.6 µM

CN1CCN(C(=O)c2ccc(-c3ccc4c(C=O)c(O)ccc4c3)s2)CC1
active: [1] 26.3 µM | [2] 16.6 µM

Cc1ccc(NC(=O)c2cccc(C(C)(C)C#N)c2)cc1Nc1ccc2ncn(C)c(=O)c2c1
active: [1] 0.0742 µM | [2] 0.662 µM

CC(=O)N1CCC(Nc2cc(C(=O)NC[C@H](O)CN3CCc4ccccc4C3)ncn2)CC1
active: [1] 0.0042 µM | [6] 0.0417 µM
inactive: [2] | [3] | [5]

N#C/C(=C(/N)Sc1ccc(N)cc1)c1ccccc1C(F)(F)F
active: [1] 7.42 µM | [6] 18.6 µM | [4] 5.9 µM | [5] 16.6 µM

O=C(NO)c1cnc(N2C[C@H]3C[C@@H]2CN3c2cc(C(F)(F)F)ccn2)nc1
active: [1] 3.72 µM | [6] 2.09 µM | [2] 3.72 µM | [3] 3.72 µM | [4] 4.17 µM | [5] 4.17 µM

COc1ccc2[nH]c3c(c2c1)CCN[C@]31CS[C@@H]2c3c(OC(C)=O)c(C)c4c(c3[C@H](COC1=O)N1[C@@H]2[C@H]2c3c(cc(C)c(OC)c3O)C[C@@H]([C@@H]1O)N2C)OCO4
active: [1] 0.0034 µM | [6] 0.0019 µM | [2] 0.0034 µM | [3] 0.0038 µM | [5] 0.0038 µM

COc1cccc(-c2c(C)n(Cc3c(F)cccc3C(F)(F)F)c(=O)n(C[C@H](NCCCC(=O)O)c3ccccc3)c2=O)c1F
inactive: [6] | [3] | [5]
active: [1] 7.42 µM

C[C@]12CCCN1CC1=NNC(=O)c3cc(F)cc4[nH]c2c1c34
active: [1] 20.9 µM | [6] 2.63 µM | [2] 5.9 µM | [4] 18.6 µM

C[C@H]1C[C@@H](n2c(Nc3ccc(OC(F)(F)F)cc3)nc3cc(CCC(=O)O)ccc32)CC(C)(C)C1
active: [1] 20.9 µM | [6] 20.9 µM | [4] 26.3 µM
